The values below come from PubChem BioAssay AID504832 (National Center for Advancing Translational Sciences (NCATS), 2011).

Hit rate of the full screen: of about 310,000 compounds, about 18,000 (5.8%) were called active. Not shown: some 22% with an inconclusive outcome. The entries come from a sample that favours actives as a whole. Entries that show only a call come without a potency. A number with no mark means an inactive call. The call rests on the fitted dose curve; in most records, active means well fitted inhibition curve with a large enough effect; inconclusive means small, poorly fitted or top-dose-only effect, or another doubt; inactive means no such curve, though single readings can be large or run the other way.
Potency means the concentration at half of the fitted maximal effect.

A short description of this assay: Primary qHTS for delayed death inhibitors of the malarial parasite plastid, 48 hour incubation. The following applies: P. falciparum luciferase growth in erythrocytes; series mostly up to 28.7 µM. In outline:
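Luciferase-expressing parasites in RBCs, 2% Hct / 0.1% parasitemia final; RPMI 1640 + 0.5% Albumax; 37 C, 5% CO2, one generation; luminescence read-out, lower signal = inhibition.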
For the compound `COc1ccc(C)cc1NC(=O)CSc1nnc2ccc(-c3ccccn3)nn12`, the Potency result is “inactive”.

Consider `COc1ccc(Br)cc1/C=N/NC(=O)c1cccc(S(=O)(=O)N2CCOCC2)c1`, for which the activity change, negative = inhibition is 11.9% [at 5.75 µM]. Regarding `Cc1ccccc1NCC(=O)N/N=C\c1ccc([N+](=O)[O-])s1`, the Potency was 9.28 µM (active). Still for that read-out and setting: the result for `Cc1cc(OCc2cc(C(=O)NCc3cc(C(C)C)no3)no2)cc(C)c1Cl` reads “inactive”. Same read-out and setting: the result for `Cc1cc(Nc2ccc(C(=O)N3CCCCC3)cc2)c2cccc(C)c2n1` reads “inactive”; that for `Cc1cc2c(cc1C)NC(c1ccccn1)C1=C(CC(C)(C)CC1=O)N2` (configuration not stated), 10.4 µM (active); that for `COc1ccc(CNC(=O)COC(=O)c2c(C)nn(-c3ccccc3)c2C)cc1OC`, “inactive”.

`COc1ccc(CCNC2=C(Cl)C(=O)N(Cc3ccccc3)C2=O)cc1OC`: the Potency is 11.7 µM (active). Still for that read-out and setting: for `CCOc1ccc(N(CC)S(=O)(=O)c2cccc3nsnc23)cc1` the value was “inactive”. As to `S=C(c1ccccc1)N1CCCC1`, the Potency entry is “inactive”. The same measure, in the same setting: for `Cc1ccc(C(=O)O/N=C(\N)c2ccccn2)cc1Cl` the value was “inactive”; for `COc1ccc(-c2nn(-c3ccccc3)cc2CN2CCCO2)c(F)c1`, “inactive”. The same measure, in the same setting: the result for `O=C(N/N=C/c1cccc(O)c1)c1cc2c(ccc3ccccc32)o1` reads “inactive”.

For the compound `COC(=O)c1ccc([C@@H](O)[C@H](C)C(=O)CC(=O)OC(C)(C)C)cc1`, the Potency result was “inactive”. The same measure, in the same setting: the result for `O=C(CC1C(=O)NCCN1CC(c1ccccc1)c1ccccc1)NCC1CCOCC1` (configuration not stated) reads “inactive”; that for `Cc1cccc(-n2c(C)cc(/C=N\NC(=O)c3cccs3)c2C)c1`, 5.22 µM (active); that for `COc1ccc(NC(=O)c2cccc(Cl)c2)c[n+]1[O-]`, “inactive”. Still for that read-out and setting: for `O=C(NCCS(=O)(=O)N1CCN(c2ccccc2)CC1)c1ccco1` the value was “inactive”. `Cc1cc(NC(=O)CCC(=O)N(CC(=O)NCC2CCCO2)c2ccccc2)no1` (configuration not stated): the Potency entry is “inactive”. As to `Cc1ccc(-c2csc(NC(=O)c3cnccn3)n2)cc1C`, the Potency result is “inactive”. On the same count and under the same terms, for `COc1ccc(CNC(=O)C2CCN(S(=O)(=O)N3CCOCC3)CC2)cc1` the value was “inactive”; for `COCCNC(=O)C(c1ccc(C)cc1)N(C(=O)CCC(=O)Nc1ccccn1)c1cccc(C)c1` (configuration not stated), “inactive”. The same measure, in the same setting: for `CC(=O)c1c(C)[nH]c(C(=O)OCC(=O)Nc2c(C)n(C)n(-c3ccccc3)c2=O)c1C` the value was “inactive”. The same measure, in the same setting: for `Cc1cccc(N(C(=O)c2ccc(CN3CCOCC3)o2)C(C(=O)NC2CCCCC2)c2ccc(F)cc2)c1` (configuration not stated) the value was “inactive”; for `C=CCn1c(=NC(=O)c2ccc(S(=O)(=O)N3CCCC3)cc2)sc2cc(NC(C)=O)ccc21`, 1.85 µM (active). Regarding `COCCCC1CCN(C(=O)C2CCC(=O)N(C3CCCCCC3)C2)CC1` (configuration not stated), the Potency entry is “inactive”. Turning to `CCS(=O)(=O)Nc1ccc(C2=NN(C(C)=O)C(c3cccs3)C2)cc1` (configuration not stated), the Potency result was “inactive”.

On to `N#Cc1ccc(C2N=C(c3ccccc3)NO2)cc1` (configuration not stated), for which the Potency result is “inactive”. On to `Cc1ccc(C(=O)NC2CCN(C(=O)Nc3ccccc3Cl)CC2)cc1`, for which the Potency entry is “inactive”.

Regarding `COC(=O)c1c(NC(=O)c2ccc(S(=O)(=O)N3CCOCC3)cc2)sc2c1CCN(C(C)C)C2`, the Potency is 11.7 µM (active). Same read-out and setting: for `Cc1cccc(C(=O)NCC(=O)OCC(=O)N(C)CC(=O)Nc2ccccc2Cl)c1` the value was “inactive”; for `COc1cccc(C(=O)NCCS(=O)(=O)NCC2CCCO2)c1` (configuration not stated), “inactive”. Take `Cc1ccc2c(c1)N(CC(=O)NCC1CCCO1)C(=O)CO2` (configuration not stated): the Potency entry was “inactive”. As for `O=c1cc(CN2CCN(S(=O)(=O)/C=C/c3ccccc3)CC2)c2ccc(O)cc2o1`, the Potency was 13.1 µM (active). Still for that read-out and setting: the result for `CN(C)C(=O)N=NC(=O)N(C)C` reads “inactive”; that for `CCOc1ncccc1C(=O)OCC(=O)NC1CC1`, “inactive”; that for `CCc1ccc(N(C(=O)c2csnn2)C(C(=O)NC2CCCCC2)c2ccncc2)cc1` (configuration not stated), “inactive”. On to `CCn1cc(CN2CCC(n3nccc3NC(=O)CCCc3ccccc3)CC2)c(C)n1`, for which the Potency entry was “inactive”. On the same count and under the same terms, the result for `COC(=O)c1ccc2ccccc2c1OC1OC(CO)C(O)C(O)C1NC(C)=O` (configuration not stated) reads “inactive”; that for `COCCNc1ccc(-c2n[nH]c(=O)c3ccccc23)cc1[N+](=O)[O-]`, 4.65 µM (active). Turning to `Cc1cc(C)c2c(=O)[nH]c(SCC(=O)Nc3ccc(Br)cc3)nc2n1`, the Potency result was “inactive”.

`CCN(CC)c1ccc(/C=N/Nc2nc(C)cc(C)n2)c(O)c1`: the Potency is 7.38 µM (active). `COc1ccc2oc(=N)c(C(=O)Nc3ccc(Br)cc3)cc2c1`: the Potency entry is “inactive”.

Consider `O=C(CN1CCN(S(=O)(=O)c2ccc(F)cc2)CC1)Nc1ccccc1F`, for which the Potency result is “inactive”. Same read-out and setting: the result for `C=CCOc1cccc(CNCc2cccnc2)c1` reads “inactive”; that for `CCCCn1c(-c2cccc(C)c2)nc2cc3[nH]c(=O)c(C(C)C)nc3cc21`, 9.28 µM (active).

`O=C(Nc1ccccc1F)c1ccccc1-c1ccccc1`: the Potency result is “inactive”. Regarding `O=C(O)Cc1ccc(-c2ccccc2)cc1`, the Potency result is “inactive”. Take `COc1ccc(Cl)cc1NC(=O)C(C)N1CCc2ccccc21` (configuration not stated): the Potency is 6.57 µM (active). Still for that read-out and setting: the result for `CCOC(=O)C1CCN(C(=O)Cn2cc(C#N)c3ccccc32)CC1` reads “inactive”; that for `Cc1noc(C)c1COC(=O)c1cc2ccccc2cc1O`, “inactive”; that for `COc1ccc(Nc2nnc(C)c3ccccc23)cc1`, “inactive”.

With `N#Cc1cccc(NC(=O)CN2CCCCCC2)c1`, the Potency entry is “inactive”. Still for that read-out and setting: the result for `COc1ccccc1NC(=O)CSc1nnc(CNC(=O)c2ccccc2F)o1` reads “inactive”; that for `O=C1C(=O)N(CCCO)C(c2ccccc2)/C1=C(\O)c1ccc(Br)cc1` (configuration not stated), “inactive”; that for `CCOC(=O)N1CCN(Cc2nnc(-c3ccccc3Cl)o2)CC1`, “inactive”. Turning to `COc1ccc(NC(=O)CSc2nc(C)cs2)cc1`, the Potency result was “inactive”. Still for that read-out and setting: for `O=S(=O)(NC1CC1)c1ccc(F)c(F)c1` the value was “inactive”; for `COc1cccc(CNC(=O)c2cccnc2Sc2ccc(Cl)cc2)c1`, “inactive”; for `O=C(Cc1ccc2c(c1)CCCC2)Nc1ccccc1Cl`, 11.7 µM (active). As to `C=CCC(NC(=O)Cc1ccccc1)C(=O)NCCC` (configuration not stated), the Potency entry is “inactive”. `COc1ccc2ccn(C)c2c1`: the Potency result is “inactive”. The same measure, in the same setting: for `COc1ccccc1N(C(=O)Cn1nnc2ccccc21)C(C(=O)NCc1ccco1)c1ccc(C)o1` (configuration not stated) the value was 13.1 µM (active). Same read-out and setting: the result for `CN1CN(C)c2ccc([N+](=O)[O-])c3cccc1c23` reads “inactive”; that for `CSc1ccc(Cl)c(C(=O)OCC(=O)N2CCNC2=O)c1`, “inactive”. Same read-out and setting: for `Cc1cc(NC(=O)CSC2=NS(=O)(=O)c3cc(Cl)ccc3N2)no1` the value was “inactive”.

Take `Cc1ccc(NC(=S)Nc2ccc(F)cc2)cc1`: the Potency result is “inactive”.
